Measurements from PMC13494018.
Values without a mark were called inactive. No rule for the calls is given here.

B1: design_619_5728adc2-0aea-404f-92dd-a4575c53f550_1938_dldesign_0_cycle1_af2pred (protein)
chain: AKEEAKKLLEKTKKEAEKAVKEAEAGTPTTAAEQAVKVLEFGKEAVEKARELGDEETAEQIAQVTNEAVAKITKAAIAKAK
B2: design_619_5728adc2-0aea-404f-92dd-a4575c53f550_1766_dldesign_0_cycle1_af2pred (protein)
chain: ADPAALAAIQEQRDKALKEIEEAAKEAKETTEEEARKKIVDAAHTATAQLAQIGVAHPAVAAEAGQAISEILDAGKRALEEAKKNA
B3: design_619_5728adc2-0aea-404f-92dd-a4575c53f550_2359_dldesign_0_cycle1_af2pred (protein)
chain: SQAQGELLEAVKYASKAMKLDPALAPQLQQAINLLVRAIVLLAQGDEAQAAEEAKKAAKLFEEAAKKASPEAAKELKKAAKEAEKAI
B4: design_620_fbd04095-bef7-46a9-992d-f2cb8915922f_77_dldesign_0_cycle1_af2pred (protein)
chain: DAVTAQIKALGAAGVAQARADPENAVAIASRTNAQIWGLILAAGADAAASAVALEATRANAEAVRETTAAAAAAAAAAAAAAAA
B5: design_619_5728adc2-0aea-404f-92dd-a4575c53f550_1124_dldesign_0_cycle1_af2pred (protein)
chain: ELEELRKEAEAKAAEARALAAEGAKYDPTAAALFNAALRFFEIAIRLAEEGGDPEEARAALDAGTTLLAAGRAVLAAAAAAAA
B6: design_619_5728adc2-0aea-404f-92dd-a4575c53f550_2058_dldesign_0_cycle1_af2pred (protein)
chain: AAVAQSQLQITQNLVAWALSQLTTYGPAQGATIAKAVRDLALAAGLPEAVADELAAGAAGTAAEAKAKGAQAVALAQAAVAA
B7: design_619_5728adc2-0aea-404f-92dd-a4575c53f550_1575_dldesign_0_cycle1_af2pred (protein)
chain: AAWQALEIAKKAGLALAKSAAAMPNPEDAKKAAETAKDMVTATAQAVIDAGGDKEKAKALVEEVKKAAEAGVKAAKA
B8: design_619_5728adc2-0aea-404f-92dd-a4575c53f550_1779_dldesign_0_cycle1_af2pred (protein)
chain: SAATEIATRTAQAAIRAGEEALERAREALEGETGREEVEREVARIEAQAETLELLAEGSPEIAPTANAKAEEFRREAERLREEAE
B9: design_619_5728adc2-0aea-404f-92dd-a4575c53f550_1370_dldesign_0_cycle1_af2pred (protein)
chain: AAAAVAANRAAAAATAETYKAKGKAAAADPAAALAYYNAAGLYAGLAKGDPEAEFAKYKAEADALIAAAKA
B10: design_620_fbd04095-bef7-46a9-992d-f2cb8915922f_254_dldesign_0_cycle1_af2pred (protein)
chain: AERLRAAAERLEAAAAATPEAAEAALAEAAALAEEVAAEYPGLGQLILNTLRQAAGLSPEERARAVARQFRALADYL
B11: design_619_5728adc2-0aea-404f-92dd-a4575c53f550_1912_dldesign_0_cycle1_af2pred (protein)
chain: AAQQQAQVAAAATQAVADQTIKVAEELGKYDPELAKKYKEEATKIKKQAQEAAKQGQQGLQQVNQLLSQALELLGEAAKKLREAK
B12: design_619_5728adc2-0aea-404f-92dd-a4575c53f550_1666_dldesign_0_cycle1_af2pred (protein)
chain: SEADAAALDELARLAGEVTGKPEEALALAEIAKQDPLALATLAAMARQARAASPEEAAQLARNAFQIMKALA
B13: design_619_5728adc2-0aea-404f-92dd-a4575c53f550_1668_dldesign_0_cycle1_af2pred (protein)
chain: ARAVVEAAANELAAETLRAGWQAGETGDAIAARIRAILEAGREVAEELAARNPAVTLEEARAAVRERAERLLAEAAA
B14: design_620_fbd04095-bef7-46a9-992d-f2cb8915922f_592_dldesign_0_cycle1_af2pred (protein)
chain: SMAEEAARAEKAAAFREQAEAILAQAQANAADAEKLQQLGQQAVELAEEAAALGDQEAAQAALRAAAQINALLVQAQ
B15: design_620_fbd04095-bef7-46a9-992d-f2cb8915922f_187_dldesign_0_cycle1_af2pred (protein)
chain: GEARRQFAEDTAAAAKQAAALYAADPEKAQQVKDAADKAVAAAESGEDAQLAGLSAIKVYQALVEAQKAA
B16: design_620_fbd04095-bef7-46a9-992d-f2cb8915922f_347_dldesign_0_cycle1_af2pred (protein)
chain: DAVAAGQALLYAAKSQGYIGKAKKAVKEGKLEEAKEYAEKAEEYAKKSEEYAKQSGDAAVQAQAKKVQEQVKKTKEEVKKAE
B17: design_619_5728adc2-0aea-404f-92dd-a4575c53f550_1264_dldesign_0_cycle1_af2pred (protein)
chain: GEEAAKKAEKAVEALKQGAKEAAKGTPELAANTAKSYITMAKSIAKGAKRADGGEAAKKVEKKAKEAIAEAKKLAKAAA
B18: design_619_5728adc2-0aea-404f-92dd-a4575c53f550_1864_dldesign_0_cycle1_af2pred (protein)
chain: MEEEKEKKEKEKLKKAKELLKKAKEMAENVAEYSVGEILRVATEAIRLATEAAKGKLKEEGKKVADEARKVAAEAARRALALQ
B19: design_619_5728adc2-0aea-404f-92dd-a4575c53f550_1820_dldesign_0_cycle1_af2pred (protein)
chain: AEAAKRAAAEAAVKKAAELAAKADPALAKRILDAKTIAEGISAAFTAAAQLIQKDPELAAEIVKEAEKAA
B20: design_619_5728adc2-0aea-404f-92dd-a4575c53f550_2222_dldesign_0_cycle1_af2pred (protein)
chain: MENLEKAKELLEKAEAYVKAAAASDLATAQALLGQAVAAGQEAVELLKDSPIYPEVSRKVVELIRAGLAAVAAKA
B21: design_620_fbd04095-bef7-46a9-992d-f2cb8915922f_548_dldesign_0_cycle1_af2pred (protein)
chain: MNASERVIARAEAIIAEAAALGAAHPAMAGETAAIQALARSAARMARSGEHIEDAEKAVEVAEAMLAATAARAAALAA
B22: design_619_5728adc2-0aea-404f-92dd-a4575c53f550_1269_dldesign_0_cycle1_af2pred (protein)
chain: AKEEAKEKAKKLVEEAKKLAEAAIADPSQYPAQAAKMTKLAEEAAKLGKELDPEIFGEAAQEILRLLIQAAQAVN
B23: design_619_5728adc2-0aea-404f-92dd-a4575c53f550_1162_dldesign_0_cycle1_af2pred (protein)
chain: SPVEQYAKAQADMLKEAAGVDDATAQAFADYIVANPALATQAGAMTVAIVRAADAARAAAAAAAAAAAAAAAA
B24: design_620_fbd04095-bef7-46a9-992d-f2cb8915922f_328_dldesign_0_cycle1_af2pred (protein)
chain: DPKAQAQATAETLAKQAKKAATEALKLAKELGDKETAEKMKEIIKKVEELLEKAKKGTAEEAGAAALEILKLLSEARKELEKLKKKA
B25: design_619_5728adc2-0aea-404f-92dd-a4575c53f550_1353_dldesign_0_cycle1_af2pred (protein)
chain: GETGEAKREGARVAARLGAAAVQLAAVDPEVAKKAQAAVGEVLEAMEAAAKDPSKVEEVKKAREKAEKALKEAEKTLA
B26: design_620_fbd04095-bef7-46a9-992d-f2cb8915922f_36_dldesign_0_cycle1_af2pred (protein)
chain: AAEEALKKLKELAEKTKKVAEEAGKVNPALAPEADFLSALAEAALNYAKKNAASPDFEKIAKKQLEQIKKALERAEKLLKEAKAQAA
B27: design_620_fbd04095-bef7-46a9-992d-f2cb8915922f_119_dldesign_0_cycle1_af2pred (protein)
chain: REAAAEELRRLAEEARRLGEAGTPEVRSMARMMATAMEVIARGGNVELALEALRAAAAGIANDGKFGAEMEELARRAEEAVR
B28: design_619_5728adc2-0aea-404f-92dd-a4575c53f550_1814_dldesign_0_cycle1_af2pred (protein)
chain: DEELRKEVLEKIKELEAKAKEAAADPATQGLAVFLKNTAATARRELEKDAELGLAVVEAGEEGLAYLQAS
B29: design_619_5728adc2-0aea-404f-92dd-a4575c53f550_1536_dldesign_0_cycle1_af2pred (protein)
chain: SAALEEARREFEAAVELLAEHPDLAAKVREGFELGVTDIGAGLALLTEARREALELGLEAAAREIRAGMAALLRAHL
B30: design_619_5728adc2-0aea-404f-92dd-a4575c53f550_1867_dldesign_0_cycle1_af2pred (protein)
chain: AAEKAALLAAAEATLARAQEVLAQAKKYPEVQPLAAAALGYALAAQGAVLVDPATGKAFLAKAQALLAEAEAQIKALEA
B31: design_619_5728adc2-0aea-404f-92dd-a4575c53f550_2217_dldesign_0_cycle1_af2pred (protein)
chain: DPAAALEKRTAAAMLAQAKAAVDADPALGRQRIANMEQLGKASPALAPYLLPAAEEARAYLAAKEAAAAA
B32: design_619_5728adc2-0aea-404f-92dd-a4575c53f550_1976_dldesign_0_cycle1_af2pred (protein)
chain: SPALLAARKAITETAAATINALTDPAAANLVGRAMIQGLQLAQQGEAAGAHAAAAVAALALVEAAAAAARALDAAAA
B33: design_619_5728adc2-0aea-404f-92dd-a4575c53f550_2329_dldesign_0_cycle1_af2pred (protein)
chain: SALTKKIEEKATKLVEEAAKTTPEEARKLATEALEIAKQSPEALSALAVELLKAAAKATPEVAAVLREVAAQAMRTAIEIARA
B34: design_620_fbd04095-bef7-46a9-992d-f2cb8915922f_329_dldesign_0_cycle1_af2pred (protein)
chain: SAESQAKAEELLREAFKRITELADAAAKSGTEEELAKAKKEMEEIAEKVEKEAGPGAGELARNYLKTQLAAAKAAIAAAK
B35: design_620_fbd04095-bef7-46a9-992d-f2cb8915922f_681_dldesign_0_cycle1_af2pred (protein)
chain: AAAEAAAAAAAAAAAAEAAARAARGREIMVRTVEAIVRQARASPDGLRLARIALRVAESAGDEEAIALARAALAELEAA
B36: design_619_5728adc2-0aea-404f-92dd-a4575c53f550_2492_dldesign_0_cycle1_af2pred (protein)
chain: AIADEIIALARAAAEAADPEESTRLMREAAELAVEKFPELTPEEANAVIGEFLEAAARASPEAAVIATRAAARLGAQLAA
B37: design_619_5728adc2-0aea-404f-92dd-a4575c53f550_1681_dldesign_0_cycle1_af2pred (protein)
chain: AEKAKQAAELAEVLAATAEQAPQLTPAQIAAVANTVAIGLKGLGEAKEAAELAEKAAEAAKRDKEEAVKLLREAAEALKKLAA
B38: design_620_fbd04095-bef7-46a9-992d-f2cb8915922f_158_dldesign_0_cycle1_af2pred (protein)
chain: IDTQANLELAKKSFNAALAQARRFAKTDRQAALAALKSAEVYAEAAEAADPAAGEELRKKVEEARKEIEAA

Each binder was assayed against CD276, Q5ZPR3.
Sequence of CD276, Q5ZPR3 (Q5ZPR3 whole entry): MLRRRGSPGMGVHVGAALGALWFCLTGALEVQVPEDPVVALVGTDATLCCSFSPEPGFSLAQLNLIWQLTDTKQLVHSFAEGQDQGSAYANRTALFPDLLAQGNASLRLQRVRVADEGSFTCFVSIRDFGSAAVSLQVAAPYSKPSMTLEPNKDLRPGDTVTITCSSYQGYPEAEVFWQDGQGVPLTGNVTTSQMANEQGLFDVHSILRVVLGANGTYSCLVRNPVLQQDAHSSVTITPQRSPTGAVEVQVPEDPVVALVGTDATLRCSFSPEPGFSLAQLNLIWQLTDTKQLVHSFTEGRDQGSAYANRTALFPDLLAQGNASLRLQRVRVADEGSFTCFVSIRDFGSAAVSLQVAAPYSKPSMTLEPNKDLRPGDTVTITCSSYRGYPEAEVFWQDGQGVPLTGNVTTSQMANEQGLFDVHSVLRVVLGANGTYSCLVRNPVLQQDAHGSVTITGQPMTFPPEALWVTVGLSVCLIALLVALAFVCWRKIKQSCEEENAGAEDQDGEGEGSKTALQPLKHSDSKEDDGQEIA

| Binder | binding in a display sort |
| --- | --- |
| B1 | not found |
| B2 | not found |
| B3 | not found |
| B4 | not found |
| B5 | not found |
| B6 | not found |
| B7 | not found |
| B8 | not found |
| B9 | not found |
| B10 | not found |
| B11 | not found |
| B12 | not found |
| B13 | not found |
| B14 | not found |
| B15 | not found |
| B16 | not found |
| B17 | not found |
| B18 | not found |
| B19 | not found |

| Binder | binding in a display sort |
| --- | --- |
| B20 | not found |
| B21 | not found |
| B22 | not found |
| B23 | not found |
| B24 | not found |
| B25 | not found |
| B26 | not found |
| B27 | not found |
| B28 | not found |
| B29 | not found |
| B30 | not found |
| B31 | not found |
| B32 | not found |
| B33 | binds (active) |
| B34 | not found |
| B35 | not found |
| B36 | not found |
| B37 | not found |
| B38 | not found |
